In the library only some 9.4% were active in any assay of this set; here they are far more common.
Pf growth 96h: Primary qHTS for delayed death inhibitors of the malarial parasite plastid, 96 hour incubation; Potency, µM (series often up to 28.7 µM), inactives show top-dose activity change, negative = inhibition, usual class: inhibitors; 320,000 compounds, 6.9% hits; P. falciparum luciferase reporter growth, 96 h; note: % is set by controls: 0 for no effect and ±100 for the full control effect
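P. falciparum expressing integrated firefly luciferase grown in erythrocytes (2% hematocrit, 0.05% parasitemia final) with compounds for 96 hours at 37 C, 5% CO2. Growth inhibition read as loss of luminescence after adding luciferase detection reagent.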
AMA1 RON2 block: qHTS for Inhibitors of AMA1-RON; Towards Development of Antimalarial Drug Lead: Primary Screen | Plasmodium falciparum AMA1 (3D7) - RON2 peptide interaction | AlphaScreen AMA1-biotinylated RON2 peptide binding | Potency, µM (series often up to 58.2 µM), for the others: top-dose activity change, negative = inhibition, usual class: inhibitors | 360,000 compounds, 0.2% hits;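 note: 0% = vehicle wells and -100% = peptide control; nearly all actives have a fitted effect of over 45% in size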
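AMA1 (3D7) with his tag at 25 nM final met compounds first, then biotinylated RON2 peptide at 25 nM; detection used donor plus acceptor beads, 10 µg/mL apiece, read by AlphaScreen after 30 min at room temperature.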
SARS PLP yeast: qHTS of Yeast-based Assay for SARS-CoV PLP; 330,000 compounds, 0.19% hits; Potency, µM (highest dose often 32.9 µM), for the others: at the top dose activity, positive = growth rescue, usual class: activators; S. cerevisiae expressing SARS-CoV PLpro, growth rescue; calls by dose curve; note: 0% is about no effect; nearly all actives have a fitted effect of over 55% in size
Pf growth 48h: Primary qHTS for delayed death inhibitors of the malarial parasite plastid, 48 hour incubation; 310,000 compounds, 5.9% hits; P. falciparum luciferase growth in erythrocytes, 48 h; Potency, µM (highest dose often 28.7 µM), without a hit: top-dose activity change, negative = inhibition, hits mostly inhibitors; note: % is set by controls: 0 for no effect and ±100 for the full control effect
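A one-generation exposure of luciferase-tagged malaria parasites in RPMI 1640/Albumax erythrocyte culture, 37 C and 5% CO2. Inhibition is inferred from decreased luminescence after adding detection reagent.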
* marks the source's active call; other numbers are inactive results; ? = inconclusive; · = no result shown; [ ] = remark or other dose. Unless noted, calls come from the whole dose curve; as a rule, active = well fitted curve in the direction sought with a large enough effect; inconclusive = small, poorly fitted or top-dose-only effect, or another doubt; inactive = no such curve, though single readings can be large; an effect the other way counts as inactive or inconclusive. Potency is the fitted concentration of half-maximal effect.

SMILES	Pf growth 96h	AMA1 RON2 block	SARS PLP yeast	Pf growth 48h
O=C(/C(=C/O)N=Nc1ccccc1)c1ccncc1	?	-9.1%	?	·
Cc1ccc(NC(=O)CNC(=O)c2ccco2)cc1Cl	20.9%	51.2%	-2.0%	25.3%
C[C@H](NC(=O)c1nc[nH]c1C(=O)NC1CCN(C(=O)OC(C)(C)C)CC1)C(=O)OC(C)(C)C	?	38.0%	1.1%	-10.3%
CCOC(=O)c1c(S(=O)(=O)N2CCCC(C(=O)Nc3ncccc3C)C2)c(C)n(C)c1C (configuration not stated)	11.7µM*	-6.0%	6.3%	4.8%
Cc1ccc2c(c1)-c1c(ssc1=S)C(C)(C)N2C(=O)c1ccco1	-5.6%	-12.2%	-15.2%	0.928µM*
COc1ccc(CN(C)C(=O)c2ccc(NC(=O)CC3SC(N4CCCCC4)=NC3=O)cc2)c(OC)c1 (configuration not stated)	·	17.1%	·	·
O=C1NN(c2ccc(F)cc2)C(=O)/C1=C\C=C\c1ccco1	1.65µM*	-8.4%[11.6 µM]	-4.8%	-1.3%
O=C(c1noc2c1CCc1ccccc1-2)N1CCCc2ccccc21	·	14.0%	-12.6%	3.29µM*
CCOC(=O)N1CCN(Cc2c(F)cccc2F)CC1	?	-11.4%	5.3%	·
O=[N+]([O-])c1cc(/C=N/N/C(=N/c2ccccn2)c2ccccn2)ccc1O	?	9.5%	-2.1%	0.0%
S=C(NCCc1ccccn1)Nc1cc(Cl)cc(Cl)c1	13.1µM*	25.5%	-0.3%	?
COc1ccc(S(N)(=O)=O)cc1C(=O)NNC(=O)c1cccc(S(=O)(=O)N2CCOCC2)c1	·	5.9%	·	·
Oc1ccccc1C1=Nc2ncnn2C(c2ccc(F)cc2)C1 (configuration not stated)	11.7µM*	10.8%	14.9%	32.5%
COc1ccc(CNCCc2c[nH]c3ccccc23)c(OC)c1C	2.94µM*	?	-2.0%	?
COc1ccc(CN2CCCC(C(=O)c3ccc(Cl)cc3)C2)cc1Cn1cccn1 (configuration not stated)	?	-12.6%	2.2%	?
CCCCCN(C(=O)CCC(=O)OC(C)C(=O)c1ccc(CC)cc1)c1c(N)n(CCCC)c(=O)[nH]c1=O (configuration not stated)	·	-9.7%[11.6 µM]	·	·
CCC1C=CC=CC[C@H](C)[C@@H](O)[C@](C)(O)C(=O)[C@@H](C)[C@H](O)[C@@H](C)C(=O)[C@H](C)[C@@H](O)[C@H](C)C=CC(=O)OC2[C@@H](C)C(CC1)OC1(CC[C@@H](C)C(C[C@H](C)O)O1)[C@@H]2C (some centres not stated)	0.117µM*	·	1.2%	0.131µM*
Cc1cc(NC(=O)CSc2nnc(COc3ccccc3)n2Cc2ccco2)no1	8.28µM*	?	-10.5%	-15.7%
C=CCN1C(=O)C(O)(CC(=O)c2ccc(N)cc2)c2ccccc21 (configuration not stated)	?	1.2%	1.4%	·
CSc1cccc(NC(=O)CN(C)S(=O)(=O)c2cnc[nH]2)c1	?	5.01µM*	-5.4%	26.3%
O=C(NCCOc1ccc(Cl)cc1)C1CCCCC1	19.4%	1.0%	1.8%	11.7µM*
CCCC(C)C(=O)Nc1ccc(S(=O)(=O)N2CCCC2)cc1 (configuration not stated)	?	-7.0%	4.5%	-14.1%
O=C(CSc1ccc(Cl)cc1)Nc1cc(-c2nc3ncccc3o2)ccc1Cl	4.65µM*	·	-0.7%	?
CN(C)CCCN1C(=O)C(=O)/C(=C(/O)c2ccc(OCc3ccccc3)cc2)C1c1cccnc1 (configuration not stated)	-13.1%	·	10.7%	-1.8%
Cc1csc(NC(=O)c2c(-c3c(F)cccc3Cl)noc2C)n1	?	14.5%	5.2%	11.7µM*
SMILES	Pf growth 96h	AMA1 RON2 block	SARS PLP yeast	Pf growth 48h
O=C(Nc1ccccc1)N1CCCC(CNS(=O)(=O)Cc2ccccc2)C1 (configuration not stated)	-5.5%	14.8%	-0.5%	10.9%
COCCNc1nc2nonc2nc1N1C[C@H]2CC[C@H]1C2	10.4µM*	-0.5%	-0.3%	11.7%
CCOC(=O)[C@H]1[C@H]2COc3ccc(C)cc3[C@@H]2N2C(=O)c3ccc(Cl)cc3NC(=O)[C@@]12C	·	21.5%	5.0%	·
CN(CCc1ccccc1)C1CCCN(S(=O)(=O)CC(F)(F)F)C1 (configuration not stated)	10.4µM*	-5.3%	5.2%	-7.6%
Cc1ccc(-n2c(SCC(=O)OC(C)C)nnc2-c2ccncc2)cc1	19.6%	5.9%	21.9%	?
CCCc1cc(C(=O)Nc2ccccc2SC)no1	?	32.7%	-25.2%	108.6%
Cc1cc(N2C(=O)C3CCCN3C2c2cccc(Cl)c2)no1 (configuration not stated)	4.65µM*	-13.2%	2.0%	8.9%
CCc1ccc(N=C2NC(=O)/C(=C/c3cc(OC)c(OC)c(OC)c3)S2)cc1	?	68.2%	-1.5%	-3.1%
COc1ccc(C)cc1S(=O)(=O)N(CC(=O)NC1CCCC1)c1ccc(F)cc1	9.28µM*	0.0%	?	41.4%
CC(=O)N1CC=C2C(C#N)=C(N)C(C#N)(C#N)C(CCc3ccccc3)C2C1 (configuration not stated)	-6.5%	-4.0%	8.4%	-28.2%
Cc1c(NS(=O)(=O)c2ccc(N3CCCCC3)c([N+](=O)[O-])c2)c(=O)n(-c2ccccc2)n1C	21.8%	0.1%	5.0%	-15.4%
Cc1ccc(-c2cc(C#N)c(=O)n(Cc3c(Cl)cccc3Cl)c2)cc1	?	3.7%	0.3%	?
COC(=O)C(CCSC)NS(=O)(=O)c1ccc(Cl)cc1 (configuration not stated)	?	-3.8%	1.3%	4.3%
Oc1ccccc1N1CCN(c2ncnc3scc(-c4ccccc4)c23)CC1	5.22µM*	-15.7%	-5.9%	5.86µM*
Cc1nc(N2CCN(c3ccccc3O)CC2)c2c(-c3ccccc3)csc2n1	?	?	-4.2%	13.1µM*
Cc1csc(NC(=O)CCNC(=O)c2ccccc2Cl)n1	26.0%	0.4%	0.0%	0.3%
CC(=O)c1ccc(NC(=O)C2CCCN(S(=O)(=O)c3cccc4nonc34)C2)cc1 (configuration not stated)	-22.2%	?	-6.1%	0.0%
COc1ccc(C(=O)c2sc(Nc3cccc(OC)c3)c(C(=O)Nc3cccc(C)c3C)c2N)cc1	11.7µM*	67.2%	7.2%	·
Cc1ccccc1CC1(CO)CCCN(Cc2ccn[nH]2)C1 (configuration not stated)	11.7µM*	20.6%	0.3%	2.4%
COC(=O)CC1C(=O)NCCN1C(=O)CSc1nc2ccc([N+](=O)[O-])cc2s1 (configuration not stated)	?	6.5%	-3.3%	10.4µM*
CCn1c(=O)c2c(nc3n2CCCN3Cc2ccccc2)n(C)c1=O	-16.0%	-3.2%	2.1%	?
COc1ccc(-c2nnc(NC(=O)C(C)C)s2)c(OC)c1	52.1%	-6.7%	8.4%	·
O=C(NCC1(N2CCOCC2)CCCCC1)c1ccc(Cl)c(S(=O)(=O)NCc2ccco2)c1	25.7%	-8.8%	5.0%	6.57µM*
Cc1ccsc1C(=O)NNC(=S)NC1CCCCC1	9.28µM*	139.7%	-2.3%	7.3%
O=C(NC(=S)NCc1cccnc1)c1ccccc1F	113.5%	-2.7%	0.7%	-15.5%

Screening data: PubChem, National Center for Advancing Translational Sciences (NCATS)
